The results in this text go back to PubChem BioAssay AID1626 (SRMLSC, 2009).

Hit rate of the full screen: of about 220,000 compounds, about 2,000 (0.91%) were called active. Inconclusive results (about 2%) are left out. Not all results are given here. Potency and affinity values are given separately. Values without a mark were called inactive. Cut-off read from the data, not from the text of the source: inconclusive = inhibition above about 80% without an active follow-up result; inactive = below that; test concentration not stated here.

This assay can be described thus: M. tuberculosis H37Rv growth inhibitors, H37Rv strain (AID 1626).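 Note: bacteria incubated seven days before Alamar blue readout; 0% = bacteria only wells and 100% = bacteria with antibiotic wells.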 The note with it: stronger effect = higher value, concentration not given here.
Take `Cc1ccccc1NC(=O)Cc1nnc(SCc2ccc(Cl)c(Cl)c2)n1C`: the inhibition is -3.35%.
For `COc1cccc(C(=O)NNC(=S)NC2CCCCC2)c1`, the inhibition was 4.93%.
As for `CCCn1c(SCC(=O)Nc2ccccc2C(=O)OC)nc2c1c(=O)n(C)c(=O)n2C`, the inhibition is 0.72%.
Consider `O=C(CCl)NCc1c(Cl)cccc1-n1cccc1`, for which the inhibition was -3.53%.
As for `COCCOC(=O)c1c(NC(=O)CN2c3ccccc3CC2C)sc(C(N)=O)c1C` (configuration not stated), the inhibition is 6.79%.
Take `O=C(COC(=O)c1cccc(Cl)c1Cl)NCCN1C(=O)CSC1=O`: the inhibition was -1.16%.
The result for `O=S(=O)(c1cc(Cl)ccc1Br)N1CCCCC1` reads 3.97%; that for `CCOC(=O)N1CCC(Nc2nc3ccccc3n3cnnc23)CC1`, 4.5%.
As for `O=C(C[n+]1cc(-c2ccccc2)n2c1CCC2)Nc1nc(-c2ccccc2)cs1`, the inhibition was 77.8%.
For the compound `Cc1ccc(NC(=O)C[n+]2cc(-c3ccc(C)cc3)n3c2CCC3)cc1`, the inhibition was 0.55%.
Consider `Cc1ccc(-c2c[n+](CC(=O)Nc3c(C)cccc3C)c3n2CCC3)cc1`, for which the inhibition was -1.5%.
For `Cc1ccc(-c2csc(NC(=O)C[n+]3cc(-c4ccccc4)n4c3CCC4)n2)cc1` the value was 75.7%.
The result for `CC(C)(CO)NCc1ccc(Br)cc1` reads 1.99%; that for `C/C(=N/NC(=O)CN1CCN(Cc2ccccc2Cl)CC1)c1ccco1`, -5.99%; that for `CNC(=O)COC(=O)/C=C/c1ccco1`, -4.68%.
For `COC(=O)C1CC(=O)N(Cc2ccccc2)C1` (configuration not stated), the inhibition was -1.62%.
In the case of `COc1ccc(C2C(C(=O)OCC(=O)NC(C)(C)C)CCC(=O)N2c2ccc(C)cc2)cc1OC` (configuration not stated), the inhibition was 70.3%.
Consider `CCOC(=O)c1c(NC(=O)C(=O)N/N=C/c2ccc(OCC)cc2)sc2c1CCCCC2`, for which the inhibition is 2.16%.
In the case of `O=C(Cc1sc(-c2ccccc2Cl)nc1-c1ccccc1)Nc1ccc(F)cc1`, the inhibition is -0.94%.
As for `CC(C)CCN1C(=O)c2ccc(C(=O)NCc3ccco3)cc2C1=O`, the inhibition was 4.17%.
`COc1ccc(C2NCCc3c2[nH]c2ccccc32)cc1CN1CCc2cc(OC)c(OC)cc2C1C` (configuration not stated): the inhibition is 4.52%.
As for `COc1cc(C2NCCc3c2[nH]c2ccccc32)ccc1OC(C)C` (configuration not stated), the inhibition was 1.05%.
Turning to `Cc1ccc(N(CC(=O)NCCSc2nc3ccccc3s2)S(=O)(=O)c2ccccc2)c(C)c1`, the inhibition was 9.8%.
`COC(=O)c1ccc(/C=C(\C#N)c2nc3ccccc3s2)cc1`: the inhibition was 3.69%.
The result for `CNC(=O)Nc1cccc2cccnc12` reads -8.8%.
With `Cc1ccc(S(=O)(=O)Nc2cccc3cccnc23)cc1`, the inhibition is -2.94%.
As to `CN(CCc1ccccn1)C(=S)Nc1ccc(Cl)c(Cl)c1`, the inhibition is 3.62%.
For `COc1ccc(NS(=O)(=O)c2cnc[nH]2)cc1` the value was 5.45%.
For `Cc1[nH]n(-c2ccccc2)c(=O)c1C(=O)c1ccccc1`, the inhibition is -0.23%.
For `Cc1[nH]n(-c2ccccc2)c(=O)c1C(=O)c1ccc(Cl)cc1` the value was -3.87%; for `CCn1c(=O)c(=O)[nH]c2cc(C(=O)N3CCN(c4ccccc4F)CC3)ccc21`, 7.44%.
Consider `Nc1ccc(C(=O)OCC(=O)N2c3ccccc3Sc3ccccc32)cc1[N+](=O)[O-]`, for which the inhibition was -1.19%.
In the case of `Cc1ccc(N=Cc2c(O)n(-c3nccs3)c(=O)c3ccccc23)cc1`, the inhibition is -4.95%.
Turning to `Cc1cccc(C)c1N=Cc1c(O)n(-c2nccs2)c(=O)c2ccccc12`, the inhibition was 2.79%.
The result for `Cc1cc(C(=O)N/N=C/c2ccc(-c3ccc(C)c(Cl)c3)o2)n[nH]1` reads 56.6%.
Take `Clc1ccc(Cl)c(-c2ccc(/C=N/c3ncn[nH]3)o2)c1`: the inhibition was 6.69%.
For `COc1cccc(CN(C)Cc2nc3cc(C(F)(F)F)ccc3c(=O)[nH]2)c1` the value was 4.79%; for `CSc1ccc(CN(C)Cc2nc3cc(C(F)(F)F)ccc3c(=O)[nH]2)cc1`, 91.3%.
The result for `CC(C)C(=O)NNC(=O)c1c(O)c2ccccc2[nH]c1=O` reads -10.7%.
In the case of `Cc1cc(C)n(-c2ncc3c(n2)N(CCO)CCOC3=O)n1`, the inhibition is 10.4%.
Turning to `CN(C)c1ccc(/C=C/C(=O)c2cccnc2)cc1`, the inhibition was 3.22%.
Take `O=C(/C=C/c1ccccc1Cl)c1cccnc1`: the inhibition is -7.55%.
Regarding `O=C(/C=C/c1ccc([N+](=O)[O-])cc1)c1cccnc1`, the inhibition was 11.1%.
The result for `CCN(CC)c1ccc(/C=C/C(=O)c2cccnc2)cc1` reads 16.5%; that for `O=C(/C=C/c1ccccc1)c1ccccc1`, 10.5%.
On to `N#Cc1ccc(/C=C/C(=O)O)cc1`, for which the inhibition is -0.8%.
With `O=C(/C=C/c1cccnc1)c1ccc(O)cc1`, the inhibition was -0.25%.
On to `O=C(/C=C/c1cccc(O)c1)c1cccnc1`, for which the inhibition was 53.2%.
The result for `CC(C)(C)CC(C)(C)NC(=S)NC1CCN(Cc2ccccc2)CC1` reads -15.9%; that for `Cc1ccc(NC(=S)Nc2cccc(-c3n[nH]c(=S)o3)c2)cc1`, 10.2%; that for `O=C(COC(=O)/C=C/c1ccc(Cl)cc1)NCCC1=CCCCC1`, -4.53%.
For `Cc1cccc(C(=O)NCC2CCCO2)c1` (configuration not stated) the value was -2.3%; for `Cc1ccc(CNC(=O)C(=O)NCC2OCCN2S(=O)(=O)c2cccs2)cc1` (configuration not stated), -2.36%.
Turning to `CCOC(=O)c1c[nH]n(-c2ccc(C)cc2)c1=O`, the inhibition was -7.4%.
As to `Cc1onc(-c2ccccc2Cl)c1C(=O)Nc1ncn[nH]1`, the inhibition is 6.99%.
Regarding `CCOC(=O)C1CCCN(Cc2cc(Br)c(OC)cc2OC)C1` (configuration not stated), the inhibition was 1.19%.
Consider `Cc1cc(C(=O)N(CCC#N)Cc2cccs2)no1`, for which the inhibition is -6.57%.
As to `CCOc1ccc(C(C)NC(=O)C2CCC2)cc1` (configuration not stated), the inhibition is 1.59%.
On to `COCc1nnc(SCC(=O)NCc2ccccc2)n1-c1ccccc1`, for which the inhibition was -6.68%.
The result for `COc1ccccc1NC(=O)C1=C(C)NC2=C(C(=O)CCC2)C1c1ccc2c(c1)OCO2` (configuration not stated) reads -0.94%; that for `O=C(/C=C/c1ccc(Cl)c([N+](=O)[O-])c1)Nc1cccnc1`, -11.5%; that for `O=C(/C=C/c1ccc(Cl)c([N+](=O)[O-])c1)NCc1cccnc1`, 2.22%.

In general, inhibition refers to the relative decrease from the control value, in per cent.
